# Structures can show the parent of a compound that is named as a salt.
# Tested on: Danio rerio larvae (5 dpf)
# Assay: optomotor response to green moving lines, difference vs DMSO (percentage points (treated minus DMSO)); higher = more of the behaviour than the DMSO vehicle control
# Details: 10 µM; exposure time: 3 h pre-incubation + 3 h imaging
# Procedure: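 5-dpf wild-type zebrafish larvae were imaged in 96-well plates. They were treated with 190 Tocris FDA-approved drugs at 10 µM (1 µl/ml DMSO) for 3 h before and 3 h during imaging at 28.5 °C, 48 larvae per drug. Automated image analysis gave % time moving and optomotor responses. Values are drug group mean minus DMSO vehicle mean (n=844), in percentage points, for 10 behaviours.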
row,Structure (SMILES),optomotor response to green moving lines
1,O=C(O)CCCc1ccccc1 [Sodium 4-Phenylbutyrate],-2.96
2,Cc1ccc(O)c([C@H](CCN(C(C)C)C(C)C)c2ccccc2)c1 [Tolterodine L-tartrate],0.477
3,COC(=O)C1=C(C)NC(C)=C(C(=O)OC(C)C)C1c1cccc2nonc12 (stereo not given) [Isradipine],-1.42
4,C[C@@H]1C[C@H]2[C@@H]3CCC4=CC(=O)C=C[C@]4(C)[C@@]3(F)[C@@H](O)C[C@]2(C)[C@@]1(O)C(=O)CO [Dexamethasone],1.46
5,CCCCCCCCc1ccc(CCC(N)(CO)CO)cc1,-1.15
6,CCCCC1=NC2(CCCC2)C(=O)N1Cc1ccc(-c2ccccc2-c2nnn[nH]2)cc1 [Irbesartan],-19
7,Cc1nnc(C(C)C)n1C1C[C@H]2CC[C@@H](C1)N2CC[C@H](NC(=O)C1CCC(F)(F)CC1)c1ccccc1 (stereo in doubt) [Maraviroc],3.11
8,O=c1[nH]c(=O)n([C@H]2C[C@H](O)[C@@H](CO)O2)cc1C(F)(F)F [Trifluorothymidine],6.4
9,C[C@H]1C[C@@H]2[C@H]([C@@H](O)C[C@@]3(C)[C@H]2CC[C@]3(O)C(=O)CO)[C@@]2(C)C=CC(=O)C=C12 [Methylprednisolone],5.3
10,CC(=O)O[C@H]1C(=O)[C@@]2(C)[C@H]([C@H](OC(=O)c3ccccc3)[C@]3(O)C[C@H](OC(=O)[C@H](O)[C@@H](NC(=O)c4ccccc4)c4ccccc4)C(C)=C1C3(C)C)[C@]1(OC(C)=O)CO[C@@H]1C[C@@H]2O [Taxol],-4.62
11,CCCCC(=O)N(Cc1ccc(-c2ccccc2-c2nnn[nH]2)cc1)[C@H](C(=O)O)C(C)C [Valsartan],4.22
12,CNCc1ccc(-c2[nH]c3cc(F)cc4c3c2CCNC4=O)cc1 [Rucaparib camsylate],1.55
13,Cc1nc(-c2ccc(OCC(C)C)c(C#N)c2)sc1C(=O)O [Febuxostat],-4.77
14,COc1c(C)c2c(c(O)c1C/C=C(\C)CCC(=O)O)C(=O)OC2 [Mycophenolic acid],-1.15
15,CC1CNc2c(cccc2S(=O)(=O)N[C@@H](CCCNC(=N)N)C(=O)N2CC[C@@H](C)C[C@@H]2C(=O)O)C1 (stereo not given in full) [Argatroban],-1.18
16,C[C@@H](O[C@H]1OCCN(Cc2n[nH]c(=O)[nH]2)[C@H]1c1ccc(F)cc1)c1cc(C(F)(F)F)cc(C(F)(F)F)c1 [Aprepitant],4.81
17,CN(C)CCc1c[nH]c2ccc(C[C@H]3COC(=O)N3)cc12 [Zolmitriptan],6.88
18,CCCc1nn(C)c2c(=O)[nH]c(-c3cc(S(=O)(=O)N4CCN(C)CC4)ccc3OCC)nc12 [Sildenafil citrate],-1.55
19,CCOc1nc2cccc(C(=O)O)c2n1Cc1ccc(-c2ccccc2-c2nnn[nH]2)cc1 [Candesartan],0.689
20,Cn1cnc([N+](=O)[O-])c1Sc1ncnc2[nH]cnc12 [Azathioprine],-1.06

row,Structure (SMILES),optomotor response to green moving lines
1,CCCc1nc(C(C)(C)O)c(C(=O)O)n1Cc1ccc(-c2ccccc2-c2nnn[nH]2)cc1 [Olmesartan],-2.59
2,Cc1cn([C@H]2C=C[C@@H](CO)O2)c(=O)[nH]c1=O [Stavudine],1.24
3,CCOC(=O)[C@H](CCc1ccccc1)N[C@@H](C)C(=O)N1[C@H](C(=O)O)C[C@@H]2CCC[C@@H]21 [Ramipril],-0.542
4,CN1CC2c3ccccc3Oc3ccc(Cl)cc3C2C1 (stereo not given) [Asenapine maleate],-9.85
5,CN(C)CCC[C@@]1(c2ccc(F)cc2)OCc2cc(C#N)ccc21 [Escitalopram oxalate],1.9
6,CC(CCc1ccc(O)cc1)NCCc1ccc(O)c(O)c1 (stereo not given) [Dobutamine hydrochloride],4.26
7,Nc1nc(Cl)nc2c1ncn2[C@@H]1O[C@H](CO)[C@@H](O)[C@@H]1F [Clofarabine],7.3
8,C[C@]12CC[C@@H]3c4ccc(O)cc4C[C@@H](CCCCCCCCC[S+]([O-])CCCC(F)(F)C(F)(F)F)[C@H]3[C@@H]1CC[C@@H]2O (stereo not given in full),-7.68
9,O=C(Nc1c(Cl)cncc1Cl)c1ccc(OC(F)F)c(OCC2CC2)c1 [Roflumilast],-11.7
10,C/C(O)=C(\C#N)C(=O)Nc1ccc(C(F)(F)F)cc1 [Teriflunomide],-10.8
11,Clc1ccc2nsnc2c1NC1=NCCN1 [Tizanidine hydrochloride],-0.817
12,COc1cc2ncnc(Nc3ccc(F)c(Cl)c3)c2cc1OCCCN1CCOCC1 [Iressa],-10.8
13,CC(C)C(=O)OCC(=O)[C@@]12O[C@H](C3CCCCC3)O[C@@H]1C[C@H]1[C@@H]3CCC4=CC(=O)C=C[C@]4(C)[C@H]3[C@@H](O)C[C@@]12C [Ciclesonide],-7.98
14,O=C(c1ccc(OCCN2CCCCC2)cc1)c1c(-c2ccc(O)cc2)sc2cc(O)ccc12 [Raloxifene hydrochloride],-7.74
15,CN(CCOc1ccc(CC2SC(=O)NC2=O)cc1)c1ccccn1 (stereo not given) [Rosiglitazone],1.76
16,Cn1nnc2c(C(N)=O)ncn2c1=O [Temozolomide],-1.84
17,CN(C)C(=N)NC(=N)N [Metformin hydrochloride],7.37
18,NS(=O)(=O)c1cc2c(cc1Cl)NC(C1CC3C=CC1C3)NS2(=O)=O (stereo not given) [Cyclothiazide],0.907
19,NC(=O)c1ncn([C@@H]2O[C@H](CO)[C@@H](O)[C@H]2O)n1 [Ribavirin],-3.77
20,Nc1nc2c(ncn2COCCO)c(=O)[nH]1 [Acyclovir],0.472
